# Assay outcomes deposited in PubChem BioAssay by National Center for Advancing Translational Sciences (NCATS).
# An excerpt weighted towards active compounds, which were near 19% of everything screened.
# ELG1 repair inh: ELG1-dependent DNA repair inhibition | HEK293T ELG1-luciferase reporter, luminescence, 16 h; DNA damage induced by 5-fluorouridine | Potency, µM (doses to about 46.1 µM), hits mostly inhibitors | 330,000 tested, 2.3% active | AID 504467; also: nearly all actives have a fitted effect of over 55% in size
#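 DMSO vehicle served as the neutral condition. Each well held 2,000 cells given 5-fluorouridine plus compound; after 16 hr at 37 °C/5% CO2, ONE-Glo was added and luciferase measured 30 min later.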
# HT1080 IDH1KD tx: HT-1080 IDH1 knockdown cell toxicity (counter line). HT-1080 IDH1 knockdown viability, ATP luminescence, 48 h. Potency, µM (highest dose often 46.1 µM), most hits filed as cytotoxic. 360,000 tested, 2% active. AID 686971
#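 After a 2 h attachment period, IDH1KD HT-1080 cells took pin-transferred compound for 48 h at 37 °C; ATP-based luminescence after 10 min room-temperature reagent incubation reported viability.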
# HT1080-NT tox: kills 2HG-producing HT-1080-NT fibrosarcoma cells; 360,000 tested, 1.6% active; Potency, µM (top dose mostly 46.1 µM), actives largely listed as cytotoxic; HT-1080-NT fibrosarcoma viability, CellTiter-Glo ATP luminescence, 48 h;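 also: NT is the 2HG producing partner of a matched IDH1 knockdown line; nearly all actives have a fitted effect of over 55% in size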
#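 HT-1080-NT fibrosarcoma cells (2HG-overproducing), 750 cells/well in RPMI with 5% FBS, dosed after 2 h and incubated 48 h at 37C. CellTiter-Glo luminescence normalized to DMSO and no-cell wells; concentration-response curves fitted and classed.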
# TDP1 cell CPT: DT40-hTDP1 cell growth loss with CPT; chicken DT40 Tdp1-/-;hTDP1 cells + 20 nM CPT, ATP luminescence, 48 h; Potency, µM (top dose mostly 46.2 µM), most hits filed as inhibitors; 420,000 tested, 12% active; AID 686979; also: nearly all actives have a fitted effect of over 55% in size
#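 Cell growth measured by CellTiter-Glo luminescence after a minimum 48 h, 37 C compound exposure with 20 nM CPT in Tdp1-knockout DT40 cells stably expressing hTDP1, seeded 400/well; qHTS titration format.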
# IL1B secr inh: inhibitors of inflammasome signaling (IL-1 beta secretion); THP-1 LPS/ATP IL-1B secretion, AlphaLISA, 16 h; hits give low values; activity change, % at 57.5 µM; 360,000 tested, 4.7% active; in the data active = activity change below about -50%; inconclusive = mostly about -30% to -49%
#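 Secreted IL-1B measured by AlphaLISA bead assay after 16 h compound exposure of THP-1 cells; compounds (final up to 57.5 uM) added 1 h before LPS (250 ng/mL) and ATP (1.25 mM) stimulation; lower signal means less secretion.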
# TDP1 cell noCPT: qHTS for Inhibitors of human tyrosyl-DNA phosphodiesterase 1 (TDP1): qHTS in cells in absence of CPT | DT40 Tdp1-/- hTDP1 cells, no CPT, ATP luminescence, 48 h | Potency, µM (top dose mostly 46.2 µM), most hits filed as inhibitors | 420,000 tested, 15% active | AID 686978, 2013; also: nearly all actives have a fitted effect of over 55% in size
#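 Growth kinetics read by CellTiter-Glo luminescence after ≥48 hr at 37 °C. Cells: DT40 Tdp1-/- stably carrying human TDP1, 400 per well, compound exposure in the absence of CPT (DMSO vehicle).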
# Numbers stand for hits; - = inactive; ? = inconclusive; . = no result shown. Unless noted, calls follow the shape of the dose curve; as a rule, active = well fitted curve in the direction sought with a large enough effect; inconclusive = small, poorly fitted or top-dose-only effect, or another doubt; inactive = no such curve, though single readings can be large; an effect the other way counts as inactive or inconclusive.
SMILES,ELG1 repair inh,HT1080 IDH1KD tx,HT1080-NT tox,TDP1 cell CPT,IL1B secr inh,TDP1 cell noCPT
COc1cc(/C=N/Nc2ccc(F)cc2F)cc(OC)c1O,?,?,-,2.3µM,-89,5.8µM
Cc1cccc(NC(=O)Cn2c(=O)n(Cc3nc(-c4ccccc4)no3)c(=O)c3ccccc32)c1,.,.,.,-,.,?
Cc1ccc2nc(Cl)c(/C=N/Nc3nc(C)cc(C)n3)c(=O)n2c1,?,-,-,?,-97.2,?
CCOC(=O)C1CCN(S(=O)(=O)c2cc(Br)cc3c2N(C(=O)CC)CC3)CC1,.,.,.,-,.,-
COc1cc(/C=N/NC(=O)c2cccc(S(=O)(=O)N3CCCC3)c2)cc(OC)c1O,-,-,-,-,-,?
O=C(Nc1cccc(F)c1)c1c(O)c2ccccc2[nH]c1=O,?,-,-,-,-,-
COc1ccc(C(=O)NCc2ccc3c(c2)CCN3C(C)=O)c(OC)c1,.,.,.,-,.,-
CC1(c2nc3ccccc3[nH]2)c2ccccc2C(=O)N1Cc1ccccn1 (configuration not stated),.,-,-,-,-,-
Cc1ccc2nc(NC(=O)CN(C)S(=O)(=O)c3cccc4nsnc34)sc2c1,-,8.2µM,?,3.3µM,-,2.9µM
O=C(COc1ccccc1[N+](=O)[O-])N(Cc1ccccc1)c1ccccn1,-,-,-,-,-,-
O=C(COC(=O)c1ccccc1NCCO)Nc1cc(C(F)(F)F)ccc1N1CCOCC1,?,?,-,18.4µM,-,?
O=C(O)c1ccc(SCc2ccccc2)nc1,.,-,-,-,-,-
CC(=O)CCC(=O)CNC(=O)CC[C@H]1O[C@@H](n2ccc(=O)[nH]c2=O)[C@H](O)[C@@H]1O,.,-,-,-,-,-
CC(Oc1ccc2cc(-c3ccccc3)c(=O)oc2c1)C(=O)NCC1CCC(C(=O)O)CC1 (configuration not stated),?,-,-,-,-,-
O=[N+]([O-])c1ccccc1/C=N/Nc1nccnc1Cl,?,?,-,-,-,-
O=C(Nc1ccccc1N1CCN(C(=O)c2ccc(Cl)cc2)CC1)c1cccc(F)c1,?,-,-,?,-55,?
OC(CNCc1ccccc1)(c1ccc(F)cc1)c1ccc(F)cc1,-,-,-,?,?,18µM
CC(=O)c1ccc(OCc2cc(C(=O)N3CCN(C4CCCC4)C(=O)C3)no2)cc1,.,-,-,-,-,?
O=C(Nc1ccc(S(=O)(=O)N2CCCCC2)cc1)c1ccc(CN2CCOCC2)cc1,7.3µM,.,.,18µM,-,23µM
Cc1ccc(N=C2NC(=O)/C(=C/C=C/c3ccco3)S2)cc1,-,-,-,?,-,23µM
CC1CCc2sc3ncnc(N4CCN(CCO)CC4)c3c2C1 (configuration not stated),-,-,-,-,?,?
CC(C)(C)c1nn(-c2ccccc2)c2[nH]c(=O)c(CNCc3ccco3)cc12,-,?,-,21µM,-,23µM
Cc1c(C(=O)NCC(C)(C)CN(C)C)cnn1-c1nccc(-c2ccccc2F)n1,.,.,.,-,.,-
Cn1nc(C(C)(C)C)cc1C(=O)N1CCCCC1c1cc(C(=O)Nc2ccccc2Cl)no1 (configuration not stated),.,?,?,21µM,-,21µM
Cc1cc(C(=O)Cn2c(CO)nc3ccccc32)c(C)n1C,-,-,-,?,-,16µM
O=C(Nc1ccc(Br)cc1)N1CCCCC1,?,-,-,-,-,-
O=C(O)C(C1CCCCC1)C1(O)CCCC1 (configuration not stated),.,-,-,-,-,-
Cc1ccnc(NS(=O)(=O)c2ccc(NC(=O)C(C)(C)Oc3ccc(Cl)cc3)cc2)n1,.,.,.,-,.,-
Cc1cc(Cn2cnc3c2C[C@@H](C(=O)O)N(C(=O)C(c2ccccc2)c2ccccc2)C3)ccc1N(C)C,.,.,.,-,.,-
CCOc1ccc(-n2ccnc2SCC(=O)Nc2ccc(OC)cc2OC)cc1,.,.,.,-,.,?
